PHOSPHO1 block – blocks human PHOSPHO1 phosphatase activity; inhibition, % at 13.3 µM; hit rate 1.1% among 290,000; recombinant PHOSPHO1, absorbance phosphatase assay; Q8TCT1; in the data active means inhibition above about 60%
Target sequence (Q8TCT1 whole entry, looked up): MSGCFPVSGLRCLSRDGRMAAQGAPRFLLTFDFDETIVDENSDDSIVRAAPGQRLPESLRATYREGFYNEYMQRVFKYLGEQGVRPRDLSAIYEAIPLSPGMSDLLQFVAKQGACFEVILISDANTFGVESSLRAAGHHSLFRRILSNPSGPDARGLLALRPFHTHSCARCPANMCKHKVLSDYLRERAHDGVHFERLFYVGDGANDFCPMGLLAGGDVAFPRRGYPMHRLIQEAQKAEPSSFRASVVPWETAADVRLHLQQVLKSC
eIF4H FP inh – inhibitors of RNA binding by human eIF4H; inhibition, % at 35 µM; Q15056; eIF4H fluorescence polarization binding assay; AID 2012; hit rate 0.94% among 290,000;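 further: calls also rest on retests at 20 µM and on dose response follow-up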
PABP FP inh – PABP-poly(A) binding inhibition; P11940; PABP-poly(A) RNA binding, fluorescence polarization; calls only at 35 µM; hit rate 1% among 290,000;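 further: calls also rest on retests at 20 µM and on dose response follow-up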
ABCB6 inh MLPCN – blocks the human ABCB6 transporter; hit rate 0.19% among 360,000; fluorescence ratio to DMSO, % at 10 µM; K562-ABCB6 porphyrin accumulation, flow cytometry, 1 h; active compounds read low;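 active means fluorescence ratio to DMSO below 75%, the collection mean minus 3 SD; inconclusive means too few cells collected in the well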;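 further: signal is porphyrin accumulated inside mitochondria; lower ratio means ABCB6 inhibition with less porphyrin fluorescence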
AI-2 QS mod – Vibrio harveyi AI-2 quorum sensing modulation; Vibrio harveyi JMH597 AI-2 luminescence/OD600 ratio, 9 h; active compounds read low; strain lacks LuxN and CqsS sensors; 0 = neutral-control median; activity change, % at 7.5 µM; hit rate 0.4% among 300,000; in the data active means activity change below about -75%, passing the limit was not always enough; inconclusive means no clear call, values can overlap the other calls;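 further: luminescence divided by OD600 gain over 9 h not by final OD600 alone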
MLLE-PAM2 inh – inhibitors of microRNA-mediated deadenylation, human PABP1 MLLE binding. GST-MLLE / FITC-PAM2 fluorescence polarization. hit rate 0.36% among 360,000. AID 588489. P11940. inhibition, % at 20 µM; in the data active means inhibition above about 35%, passing the limit was not always enough
Of the large screens only hits and unclear results are named; the others gave an inactive call. A selection: hits, their analogues and other compounds. The true share with any hit is near 2.6%. Unless noted, how the calls were made is not given here.

O=C(NC12CC3CC(CC(C3)C1)C2)c1ccc([N+](=O)[O-])o1	AI-2 QS mod -210.2
C(=C\c1ccco1)/C1=NN(c2ccccc2)C(c2ccco2)C1 (stereo not given)	eIF4H FP inh 71
C=CCNc1sc(C(=O)c2ccc(C)cc2)c(N)c1C#N	PHOSPHO1 block 96
CC1CCC2(CC1)NC(=S)N(c1ccccc1)N2 (stereo not given)	PHOSPHO1 block 100 (no result: AI-2 QS mod)
CCOc1ccc2nc(SCC(=O)N(C)C3CCS(=O)(=O)C3)[nH]c2c1 (stereo not given)	PHOSPHO1 block 100
C/C(=N/N=C(\C)c1ccccc1O)c1ccccc1O	PABP FP inh active
CCn1c(-c2c[nH]c3ccccc23)n[nH]c1=S	PHOSPHO1 block 79
COc1cc(Nc2nc3ccccc3n3nnnc23)cc(OC)c1OC	eIF4H FP inh 80, PABP FP inh active
COc1ccc(-c2nnn(-c3cc(Cl)cc(Cl)c3)c2N)cc1	none
Cc1cc(C(=O)CSc2nc3ccc(Cl)cc3[nH]2)c(C)n1C	PHOSPHO1 block 86
O=C(NCCc1cccc(C(F)(F)F)c1)C1CCC(=O)N(Cc2ccc(Cl)cc2)C1 (stereo not given)	PHOSPHO1 block 68
CC1=C(C(=O)N2CCCCCC2)CC(CC(=O)NC(c2ccccc2)c2ccccc2)C(=O)N1CCC1=CCCCC1 (stereo not given)	none (no result: PHOSPHO1 block, eIF4H FP inh, PABP FP inh, AI-2 QS mod, MLLE-PAM2 inh)
O=C(Nc1cc(C(F)(F)F)ccc1N1CCCCC1)C1=COCCO1	none (no result: PHOSPHO1 block, eIF4H FP inh, PABP FP inh, AI-2 QS mod)
Cc1cccc(NC(=O)CCc2ccccc2)c1	AI-2 QS mod -85
COc1cc(OC)c(C2CC(=O)N3CN(c4ccc(C)cc4)CSC3=C2C#N)cc1OC (stereo not given)	PHOSPHO1 block 96, eIF4H FP inh inconclusive, PABP FP inh inconclusive
COc1ccc(NS(=O)(=O)c2cccc(NC(=O)CCC(=O)c3ccc(Cl)cc3)c2)cc1	eIF4H FP inh active
O=C(Nc1ccc(O)cc1)c1ccc2c(c1)C(=O)N(Cc1ccco1)C2=O	none
CCCNC(=O)C1(C)CCCN(C(=O)/C=C/c2ccccc2)C1 (stereo not given)	none (no result: PHOSPHO1 block, eIF4H FP inh, PABP FP inh, AI-2 QS mod)
C[C@@H]1CN([C@@H](C)CO)C(=O)c2cc(C#CCN(C)C)cnc2O[C@H]1CN(C)Cc1ccc2c(c1)OCO2	none (no result: PHOSPHO1 block, eIF4H FP inh, PABP FP inh, AI-2 QS mod)
C=CCn1c(-c2c[nH]c3ccccc23)n[nH]c1=S	PHOSPHO1 block 101
Cn1c(=O)oc2cc(S(=O)(=O)NCc3ccncc3)ccc21	eIF4H FP inh 72, PABP FP inh active
O=c1oc2cc([N+](=O)[O-])ccc2nc1/C=C(O)/C=C/c1ccccc1	eIF4H FP inh 72 (no result: ABCB6 inh MLPCN, MLLE-PAM2 inh)
COc1ccccc1Oc1ncnc2sccc12	PHOSPHO1 block 61
CS(=O)(=O)c1ccc(-c2csc(C(O)c3cccc(Cl)c3)n2)cc1 (stereo not given)	none (no result: PHOSPHO1 block, eIF4H FP inh, PABP FP inh, AI-2 QS mod)
Cc1cscc(C)c1=S	MLLE-PAM2 inh 38 (no result: PHOSPHO1 block, eIF4H FP inh, PABP FP inh, AI-2 QS mod)
CCCCOc1ccc(C(=O)NCCN2CCC(n3c(=O)[nH]c4ccccc43)CC2)cc1	none (no result: PHOSPHO1 block, eIF4H FP inh, PABP FP inh, AI-2 QS mod, MLLE-PAM2 inh)
Nc1nc(=S)c2[nH]c(=S)[nH]c2[nH]1	none (no result: PHOSPHO1 block, eIF4H FP inh, PABP FP inh, AI-2 QS mod)
Cc1cc2nnc(SC3CCOC3=O)n2c2ccccc12 (stereo not given)	PHOSPHO1 block 74
Cc1cc(C(=O)OCC(=O)Nc2cccc(S(=O)(=O)N(C)C)c2)c(C)o1	AI-2 QS mod -89
COc1cc(CNn2c(C)n[nH]c2=S)cc(Cl)c1OCc1ccccc1	PHOSPHO1 block 84
C[C@H](NC(=O)[C@@H]1CCCN1C(=O)[C@@H]1CCCN1C(=O)c1cccs1)c1ccccc1	none (no result: PHOSPHO1 block, eIF4H FP inh, PABP FP inh, AI-2 QS mod, MLLE-PAM2 inh)
O=C(CC(c1ccccc1)C1CCCCC1=O)c1ccccc1 (stereo not given)	none (no result: PHOSPHO1 block, eIF4H FP inh, PABP FP inh, AI-2 QS mod)
CCCS(=O)(=O)NC(=O)C1(C)CCN(C(=O)c2oc3ccccc3c2C)C1 (stereo not given)	none (no result: PHOSPHO1 block, eIF4H FP inh, PABP FP inh, AI-2 QS mod)
COc1ccc(C)cc1NC(=O)COC(=O)c1c(-c2ccccc2)noc1C	none (no result: PHOSPHO1 block, eIF4H FP inh, PABP FP inh, AI-2 QS mod)
O=c1c2cc(Br)ccc2nc(-c2ccc([N+](=O)[O-])cc2)n1O	AI-2 QS mod -167
Cc1ccc2nc(SCC(=O)c3cc(C)n(C)c3C)[nH]c2c1	PHOSPHO1 block 71
O=C(/C=C/[C@H]1O[C@@H](n2ccc(=O)[nH]c2=O)[C@H](O)[C@@H]1O)N1CCN(Cc2ccc(F)cc2)CC1	none (no result: PHOSPHO1 block, eIF4H FP inh, PABP FP inh, AI-2 QS mod)
COCCNC(=S)N/N=C(\C)c1cc2ccccc2o1	ABCB6 inh MLPCN 70
CCOc1cc(C)ccc1OCc1nnc(SCC(=O)c2cccc([N+](=O)[O-])c2)n1CC	PHOSPHO1 block 87.7
Cc1cccc(S(=O)(=O)N2CN(Cc3ccco3)c3nc4ccccc4nc32)c1	eIF4H FP inh 54, PABP FP inh active
COCCn1c(C)cc(C(=O)CSc2nncn2-c2ccccc2)c1C	PHOSPHO1 block 95
O=C(COC(=O)c1cccc(S(=O)(=O)N2CCCC2)c1)Nc1ccc(Cl)cc1	none (no result: PHOSPHO1 block, eIF4H FP inh, PABP FP inh, AI-2 QS mod)
O=C1NC(=O)[C@@H]2C3c4ccccc4C=CN3[C@H](C(=O)c3cccs3)[C@H]12 (stereo not given in full)	eIF4H FP inh 125.6, PABP FP inh active (no result: ABCB6 inh MLPCN, MLLE-PAM2 inh)
CC1(C(=O)NS(=O)(=O)C2CC2)CCCN(C(=O)c2cc3ccccc3s2)C1 (stereo not given)	none (no result: PHOSPHO1 block, eIF4H FP inh, PABP FP inh, AI-2 QS mod)
O=C(c1cccc(Oc2ccc([N+](=O)[O-])cc2)c1)N1CCOCC1	PHOSPHO1 block 62.6
CCn1c(COc2ccccc2)nnc1SCC(=O)c1cccc([N+](=O)[O-])c1	none
Cc1ccc(-n2c(C)cc(/C=N/Nc3ccc([N+](=O)[O-])cn3)c2C)cc1	PHOSPHO1 block 101.1
COC(=O)C1=C(C)Nc2ccc(C)cc2S1	none
CC1CCc2nc(N)c(C#N)c(-c3cccn3C)c2C1 (stereo not given)	eIF4H FP inh 97.1, PABP FP inh active
CC(=O)Nc1ccc(S(=O)(=O)NC(C)C(=O)NC(C)c2ccccc2)cc1 (stereo not given)	MLLE-PAM2 inh 49
Cn1cnc(S(=O)(=O)N2CCCCC2c2cc(C(=O)NCc3ccc(Cl)c(Cl)c3)no2)c1 (stereo not given)	none (no result: PHOSPHO1 block, eIF4H FP inh, PABP FP inh, AI-2 QS mod)
O=NN(CCF)C(=O)NC1CCS(=O)(=O)CC1	none (no result: PHOSPHO1 block, eIF4H FP inh, PABP FP inh, AI-2 QS mod, MLLE-PAM2 inh)
Cc1ccc(-n2nc(-c3ccco3)cc2C(=O)O)cc1	eIF4H FP inh 94, PABP FP inh active
Cc1cccc2cc(=O)[nH]c(C)c12	PABP FP inh active
CCCNC(=O)C1(C)CCN(Cc2ccc(-c3ccccc3)o2)C1 (stereo not given)	none (no result: PHOSPHO1 block, eIF4H FP inh, PABP FP inh, AI-2 QS mod)
O=C(O)c1ccccc1C(=O)Nc1cccc([N+](=O)[O-])c1	none
COc1cccc(NC(=O)CCC(=O)Nc2cccc(OC)c2)c1	none
CC(C)COC(=O)c1ccc2c(c1O)C(=O)c1ccccc1C2=O	PHOSPHO1 block 80.4

Source: PubChem
